Laboratory results: PubChem BioAssay AID1159580 (chemical genetic matrix, 2015)
In all, about 5,500 compounds went through this assay and about 2,000 (36%) were called active. Roughly 18% stayed inconclusive and do not appear here. No stated cut-off is given here; in the data, active means normalized growth mostly below about 0.91 (no sharp cut-off); inconclusive means no clear call, values can overlap the other calls; inactive means mostly above about 0.92. Some of the results follow.

Experiment: chemical genetic growth profiling, strain panel (AID 1159580);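 further: tested at 20 µM; growth read once vehicle control cultures reached saturation at 30 °C; 1 = growth at the plate median or of vehicle wells; lower values mean less growth of the strain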
Conditions: S. cerevisiae deletion strains, growth OD

Measured: normalized growth

CCCCC/C=C\C/C=C\C/C=C\C/C=C\CCCC(=O)NCC(=O)O
inactive: locus YAL040C, strain CLN3, active compounds read low 1.02 | locus YDR150W, strain NUM1, active compounds read low 1.03 | locus YDR363W, strain ESC2, active compounds read low 1.02 | locus YER002W, strain NOP16, active compounds read low 1.02 | locus YGR078C, strain PAC10, active compounds read low 0.985 | locus YGR229C, strain SMI1, active compounds read low 0.963 | locus YNL153C, strain GIM3, active compounds read low 1.07 | locus YNL175C, strain NOP13, active compounds read low 0.941 | locus YNL197C, strain WHI3, active compounds read low 1.01 | locus YNL224C, strain SQS1, active compounds read low 0.979 | locus YOR083W, strain WHI5 (second series), active compounds read low 0.962
